# Data as given in the antibiotic and cytotoxicity screens of Wong et al. (2023).
# Out of some 39,000 compounds screened, about 1,500 (3.8%) were called active. Many of the other results were omitted from the sample, so actives are more common in it than they were.
# System: HSkMC (human skeletal muscle cells)
# Assay: cytotoxicity call (relative viability < 0.9)
# Conditions: 10 µM
row,Compound,cytotoxicity call
1,CN1[C@@H](CO)[C@@H]2c3ccccc3NC[C@@H]21,inactive
2,Cc1nc2c(=O)n(C)c(=O)nc-2n(C)n1,active
3,NSC(=S)N1CCCC1,inactive
4,CN1C[C@@H](NC(=O)C2CC2)[C@H]2OCCC[C@H]21,inactive
5,O=C(O)C=CCO,inactive
6,C=C(C)[C@@H]1[C@H]2OC(=O)[C@H]1[C@]1(O)C[C@H]3O[C@]34C(=O)O[C@H]2[C@]14C,inactive
7,CCC1(C2OC(C3OC(O)(CO)C(C)CC3C)CC2C)CCC(C2(C)CCC3(CC(O)C(C)C(C(C)C(OC)C(C)C(=O)[O-])O3)O2)O1.[Na+] (stereo not given),inactive
8,C=C1[C@@H](C)[C@H]2[C@H](Cc3ccccc3)NC(=O)[C@]23[C@H](OC(C)=O)/C=C/[C@](C)(O)C(=O)[C@@H](C)C/C=C/[C@H]3[C@@H]1O,active
9,O=c1[nH]c2cc(N3CCNCC3)ccc2o1,inactive
10,O=C(CCCN1CCC2(CC1)C(=O)N(Cc1cccc(F)c1)CN2c1ccccc1)c1ccc(F)cc1,inactive
11,CCC(=O)CCCCC[C@@H]1NC(=O)[C@H]2CCCCN2C(=O)[C@H]([C@@H](C)CC)NC(=O)[C@H](Cc2cn(OC)c3ccccc23)NC1=O,active
12,COc1ccc(OC)c(C(O)C(C)N)c1.Cl (stereo not given),inactive
13,CCOCC(=O)N[C@H]1CCSC1=O,inactive
14,CC(=O)OC1CCC2(C)C(CCC3C2CCC2(C)C(C4=CC(=O)OC4)C(OC(C)=O)CC32O)C1 (stereo not given),active
15,O=C1C=C2C(=CCOC2O)O1 (stereo not given),active
16,CO[C@H]1[C@@H](O)[C@@H](O[C@H]2CC[C@]3(C=O)[C@@H]4[C@@H](CC[C@]3(O)C2)[C@@]2(O)CC[C@H](C3=CC(=O)OC3)[C@@]2(C)C[C@H]4OC(C)=O)O[C@@H](C)[C@@H]1OC(C)=O,inactive
17,Cc1ccc(OC(=O)N(C)C[C@@H]2OCc3ccccc3-c3c(n(C)c4ccccc34)C(=O)N([C@H](C)CO)C[C@H]2C)cc1,inactive
18,CCCCOC(=O)C1=CC(=O)CC(C)(C)O1,inactive
19,N#C[C@]1(O)CN2CCC1CC2,inactive
20,O=c1[nH]c2ccccc2n1C1CCN(CCCC(c2ccc(F)cc2)c2ccc(F)cc2)CC1,active
21,CC(C)(C)OC(=O)N1C[C@H]2C[C@@H]1CN2,inactive
22,O=C1C[C@@H](c2ccncc2)C2(CCNCC2)N1,inactive

row,Compound,cytotoxicity call
1,C=CCN1C[C@H]2CN(C(C)C)C[C@H]2C1=O,inactive
2,O=C(O)[C@H]1[C@H](C(=O)O)[C@H]2CC[C@@H]1O2,inactive
3,COc1cc2c(cc1OC)C1C(=O)c3ccc4c(c3OC1CO2)CC(C(C)C)O4 (stereo not given),inactive
4,C[C@@H]1O[C@@H](O[C@@H]2C[C@@H](O)[C@]3(CO)[C@H]4[C@H](O)C[C@]5(C)[C@@H](C6=CC(=O)OC6)CC[C@]5(O)[C@@H]4CC[C@]3(O)C2)[C@H](O)[C@H](O)[C@H]1O,active
5,NC(=O)CN1CC[C@@H](NC(=O)[C@@H]2CCCN2)C1=O,inactive
6,O=C(NC(=O)c1c(F)cccc1F)Nc1cc(Cl)c(OC(F)(F)[C@@H](F)C(F)(F)F)cc1Cl,active
7,Cc1cnc(C(=O)N2C[C@H]3CNC[C@H]3C2)cn1,inactive
8,CC[C@H]1/C=C/C=C/C[C@@H](C)[C@H](O)[C@@](C)(O)C(=O)[C@@H](C)[C@H](O)[C@@H](C)C(=O)[C@@H](C)[C@H](O)[C@@H](C)/C=C/C(=O)O[C@@H]2[C@H](C)[C@H](CC1)O[C@]1(CC[C@H](C)[C@H](C[C@@H](C)O)O1)[C@H]2C,active
9,CC(N)(Cc1ccccc1)c1ccccc1 (stereo not given),inactive
10,CC1OC(OC2CC(O)C3(CO)C4C(O)CC5(C)C(C6=CC(=O)OC6)CCC5(O)C4CCC3(O)C2)C(O)C(O)C1O.O.O.O.O.O.O.O.O (stereo not given),active
11,Cc1ccc(OC(=O)N(C)C[C@@H]2OCc3ccccc3-c3c(n(C)c4ccccc34)C(=O)N([C@H](C)CO)C[C@@H]2C)cc1,inactive
12,COC(=O)C[C@@H]1CC[C@H]2NC[C@@H](O)COC[C@@H]2O1,inactive
13,Br.CC(Cc1ccc(O)cc1)NCC(O)c1cc(O)cc(O)c1 (stereo not given),inactive
14,Cc1cccc(CN2C[C@H]3OCCN(C)[C@H]3C2)n1,inactive
15,C[C@]12CC[C@H](Cl)C[C@@H]1CC[C@@H]1[C@@H]2CC[C@]2(C)C(=O)CC[C@@H]12,inactive
16,O=c1cccc2n1C[C@@H]1C[C@H]2CN(C[C@H](O)/C=N/n2cnnc2)C1,inactive
17,COc1cccc(-c2ccc3c(CCN)c[nH]c3c2)c1,inactive
18,C[N+]12CCC(CC1)C(OC(=O)C(O)(c1ccccc1)c1ccccc1)C2.[Br-] (stereo not given),inactive
19,C=C(C)[C@H]1CN[C@H](C(=O)O)[C@H]1CC(=O)O,inactive
20,C[N+](C)(C)CCCCCCCCCC[N+](C)(C)C.[Br-].[Br-],inactive
21,NC[C@@H](CC(=O)O)c1ccccc1,inactive
22,c1ccc2c(c1)sc1ccccc12,active

row,Compound,cytotoxicity call
1,C[C@H]1CN(C)[C@@H](C)C[C@@H]1n1[nH]c(=O)cc1N,inactive
2,CCOC(OCC)P(=O)(O)CCCN,inactive
3,NCCO.NCCO.O[AsH]O[AsH]O (stereo not given),inactive
4,CC1=C2CC3C(CC=C4CC(O)CCC43C)C2CCC12OC1CC(C)CNC1C2C (stereo not given),inactive
5,CC(C)[C@@H]1NC[C@@H]2CCCN2C1=O,inactive
6,CCNS(=O)(=O)C(F)(F)C(F)(F)C(F)(F)C(F)(F)C(F)(F)C(F)(F)C(F)(F)C(F)(F)F,inactive
7,NC[C@H]1CCCc2ccc(Cl)cc21,inactive
8,Nc1ccc2c(c1)CNCC2,inactive
9,C1C[C@@H]2C[C@@H]2N1,inactive
10,COc1ccc(OC(=O)N(C)C[C@@H]2OCc3ccccc3-c3c(n(C)c4ccccc34)C(=O)N([C@@H](C)CO)C[C@H]2C)cc1,inactive
11,CC[C@@H](C(=O)[C@@H](C)[C@@H](O)[C@H](C)[C@@H]1O[C@@H]([C@@H](CC)C(=O)O)CC[C@@H]1C)[C@H]1O[C@]2(C=C[C@@H](O)[C@]3(CC[C@@](C)([C@H]4CC[C@](O)(CC)[C@H](C)O4)O3)O2)[C@H](C)C[C@@H]1C,active
12,CNC(=O)Oc1cccc2ccccc12,inactive
13,CNC(=O)[C@H]1Cn2ccnc2C2(CCNCC2)O1,inactive
14,COc1ccccc1C1(N)CC1,inactive
15,Cn1ncnc2c(=O)n(C)c(=O)nc1-2,active
16,O=C1CO[C@]2(CNCCOC2)CN1CC1CC1,inactive
17,[N-]=[N+]=NCc1ccccc1C[C@]1(C(=O)N2CCOCC2)N=C(c2ccc(OCCCO)cc2)O[C@H]1c1ccccc1N=[N+]=[N-],inactive
18,CN1CCc2cc3c(cc2C1O)OCO3.Cl (stereo not given),inactive
19,CCOC1OC2OC3(C)CCC4C(C)CCC(C1C)C24OO3 (stereo not given),inactive
20,C1CCN(C[C@H]2CO[C@]3(CNCCOC3)C2)C1,inactive
21,CO[C@@H]1C=C[C@@H]2[C@H]1N2CCCO (stereo not given in full),inactive
22,NCC1(c2c(F)cc(F)cc2F)CC1,inactive

row,Compound,cytotoxicity call
1,CN(C)C(=O)CCC(=O)N1C[C@H]2C[C@@H]1CN2,inactive
2,[N-]=[N+]=NCc1ccccc1C[C@]1(C(=O)N2CCCCC2)N=C(c2ccc(OCCCO)cc2)O[C@H]1c1ccccc1N=[N+]=[N-],inactive
3,O=S(=O)(O)O.Oc1cccc2cccnc12,inactive
4,CCCCOC(=O)c1ccccc1C(=O)OCCCC,inactive
5,COC(=O)C[C@H]1CC[C@@H]2NC[C@@H](O)COC[C@H]2O1,inactive
6,CC(=O)NCCSS(C)(=O)=O.CN(C)c1ccc2c(-c3ccccc3C(=O)O)c3ccc(N(C)C)cc3[o+]c2c1,inactive
7,CCCCCCCCCC(=O)O[C@@H]1[C@@H](C)[C@]2(O)[C@@H](C=C(CO)C[C@]3(O)C(=O)C(C)=C[C@@H]23)[C@@H]2C(C)(C)[C@@]12OC(=O)CCCCCCCCC,active
8,O=C(Cc1ccccc1)c1ccccc1,inactive
9,C[C@@H]1CC[C@@]2(OC1)O[C@H]1[C@@H](O)[C@H]3[C@H]4CC[C@H]5C[C@H](O[C@@H]6O[C@H](CO)[C@H](O[C@@H]7O[C@H](CO)[C@@H](O)[C@H](O[C@@H]8OC[C@@H](O)[C@H](O)[C@H]8O)[C@H]7O[C@@H]7O[C@H](CO)[C@H](O)[C@H](O[C@@H]8O[C@H](CO)[C@@H](O)[C@H](O)[C@H]8O)[C@H]7O)[C@H](O)[C@H]6O)[C@H](O)C[C@]5(C)[C@@H]4CC[C@]3(C)[C@H]1[C@@H]2C,inactive
10,CC(=O)OCC1=C(C(=O)O)N2C(=O)[C@@H](NC(=O)CCC[C@@H](N)C(=O)O)[C@@H]2SC1,inactive
11,Cc1ccc2c(CCN)c(C)n(C)c2c1,inactive
12,C[C@@]12C(=O)OC(=O)[C@]1(C)[C@H]1CC[C@@H]2O1,active
13,O=C1C[C@H](c2ccccc2)[C@@H]2CNCCN12,inactive
14,C(=N/C12CN3CN(CN(C3)C1)C2)/c1cccnc1,inactive
15,CC(C)c1ccc2[nH]c(=O)c(CCN)cc2c1,inactive
16,CI.O=C(COc1ccc(Cl)cc1Cl)OC[C@H]1CCCN2CCCC[C@@H]12,inactive
17,CCCCCCCCCc1ccc(O)cc1,active
18,Cc1cccc2[nH]c(CCN)nc12,inactive
19,"C[C@]12CCC(=O)C[C@@H]1CC[C@@H]1[C@@H]2CC[C@]2(C)C(=O)CC[C@@H]12 [5alpha-ANDROSTAN-3,17-DIONE ]",inactive
